Assay results as given in ChEMBL document CHEMBL3988442, “University of Dundee, Small-Polar-MMV Screening Library” (2021).
The whole screen tested about 48,000 compounds, of which about 13,000 (27%) showed an effect of 50% or more. The list shows a part of the results.

Tested on: Wolbachia pipientis
Assay: Anti-Wolbachia Cell-Based Screen
Type: functional
Parameters: scale not given: in the data most compounds retested in dose-response had high values
Conditions: 5 µM

First: COC(=O)c1cc(CN2CCN(c3ncccc3C)CC2)ccc1O
Second: COc1ccc(CC2(C(=O)O)CCN(c3nc(C)ncc3C)CC2)cc1
The “Percent Effect” value of the first is higher: 0.3059% for the first, -10.05% for the second.

Going from `CCC(C)NS(=O)(=O)Cc1cccc(NC(=O)C2=CCCC2)c1` (stereo not given) to `CCc1cccc(NC(=O)N2CCn3cnc(COC)c3C2)c1`, the “Percent Effect” value rises from -11.93% to 112.6%.

Going from `CCN(CC(=O)NC)S(=O)(=O)N1CCCCCC1` to `CCN(C)S(=O)(=O)NC(C)c1cnc(N(C)C2CCCCC2)nc1C` (stereo not given), the “Percent Effect” value rises from -4.569% to -0.2104%.

First: O=C1OCCN1CCCN1CCCC1c1ccc(O)cc1 (stereo not given)
Second: Cc1ccc(OCC2CCCN(C(=O)CN3CCOCC3)C2)cc1 (stereo not given)
The “Percent Effect” value of the first is lower: -23.79% for the first, -2.27% for the second.

Going from `Cc1c[nH]c(CN2CC[C@@]3(O)CCN(C(=O)C4CCC4)C[C@H]3C2)n1` to `Cc1cnc(C(=O)N2C[C@@H]3[C@@H](C2)OCC(=O)N3CC2CCCC2)cn1`, the “Percent Effect” value rises from 3.285% to 9.694%.

Compared with `O=c1c(-c2ccnc(NC3CCCCC3)n2)cnc2sc(Cl)cn12`, `O=c1c(-c2ccnc(NC3CCOCC3)n2)cnc2sc(Cl)cn12` is lower in “Percent Effect” value: 123.9% for the first, -8.128% for the second.

Going from `CN(c1ncc(C(=O)Nc2ccccc2)c(N)n1)C1CCCCC1` to `Cc1nc(N(C)C2CCCCC2)ncc1C(C)NC(=O)c1cccnc1` (stereo not given), the “Percent Effect” value rises from -11.44% to 7.363%.

Going from `Cc1nc(N(C)C2CCCCC2)ncc1C(C)NC(=O)c1cscn1` (stereo not given) to `Cc1cn2c(=O)c(-c3ccnc(N(C)C4CCCCC4)n3)cnc2s1`, the “Percent Effect” value rises from -3.92% to 84.88%.

Going from `CN(C)c1nccc(N(C)C2CCCCC2)n1` to `CN(c1nccc(-c2cnc3sccn3c2=O)n1)C1CCCCC1`, the “Percent Effect” value rises from -7.043% to 92.84%.

Going from `COc1ccnc(NC2CCN(CC(=O)N3CCCC3)CC2)n1` to `COc1cccc(OCC2CCCN(C3CCN(C(C)=O)CC3)C2)c1` (stereo not given), the “Percent Effect” value falls from -3.698% to -9.945%.

Compared with `CN(c1nccc(-c2cnc3sc(Cl)cn3c2=O)n1)C1CCCCC1`, `Cc1ccc2nc(CN3CCN(C4CCCCC4)C(=O)C3)cc(O)c2c1` is lower in “Percent Effect” value: 110% for the first, -5.19% for the second.

First: O=C1N(C2CCCCC2)C[C@H]2CN(C3CCC3)CCN12
Second: O=C1CN(Cc2ccc3ccccc3n2)CCN1C1CCCC1
The “Percent Effect” value of the first is lower: -8.618% for the first, 128.2% for the second.

Compared with `Cc1ccc(C(C)NCCc2nccn2Cc2ccccc2)o1` (stereo not given), `CC(C)N(Cc1ccccc1)Cc1csc(-c2ncccn2)n1` is lower in “Percent Effect” value: -3.119% for the first, -35.25% for the second.

Going from `O=C(NCCc1ccccc1Cl)NCC1(O)CCSC1` (stereo not given) to `Cc1cccc(NC(=O)NCC2(N3CCOCC3)CCSC2)c1` (stereo not given), the “Percent Effect” value rises from 5.482% to 9.501%.

First: COc1cccc(CCC2CCCN(C(=O)c3n[nH]c4c3CCC4)C2)c1 (stereo not given)
Second: COc1ccccc1CC1CCCN(C(=O)c2n[nH]c3c2CCC3)C1 (stereo not given)
The “Percent Effect” value of the first is higher: 9.398% for the first, -10.41% for the second.

Going from `CO[C@H]1C[C@@H]2CN(C(=O)c3n[nH]c4c3CCCC4)C[C@@H]2C1` to `Cc1cnc(C(=O)N2C[C@H]3CCCC(OCc4cccnc4)[C@H]3C2)cn1` (stereo not given in full), the “Percent Effect” value falls from 95.28% to -8.577%.

Going from `O=C(NCc1ccccc1Cn1ccnc1)N1CCOCC1` to `COc1ccccc1CNC1(CCO)CCOCC1`, the “Percent Effect” value rises from -11.31% to 8.279%.

First: CCC(CNC(=O)c1nc(=O)[nH][nH]1)Oc1ccccc1C(F)(F)F (stereo not given)
Second: CCC1(CO)CCCN(C(=O)c2cc(COc3ccccc3F)[nH]n2)C1 (stereo not given)
The “Percent Effect” value of the first is lower: -3.223% for the first, 110.4% for the second.

Going from `CCOc1ccc(C(=O)N2CCCC(n3ccnc3C)C2)cc1OC` (stereo not given) to `CCc1nccn1C1CCCN(C(=O)c2ccc(OC)c(OC)c2)C1` (stereo not given), the “Percent Effect” value rises from 91.57% to 97.86%.

First: Cc1nccn1C1CCCN(C(=O)c2ccc3c(c2)nnn3C)C1 (stereo not given)
Second: CCc1nccn1C1CCCN(C(=O)c2ccc3c(c2)nnn3C)C1 (stereo not given)
The “Percent Effect” value of the first is lower: -0.6055% for the first, 93.39% for the second.

First: CCc1nccn1C1CCCN(C(=O)c2ccn(C)c(=O)c2)C1 (stereo not given)
Second: CCc1nccn1C1CCCN(C(=O)c2ccc3[nH]nnc3c2)C1 (stereo not given)
The “Percent Effect” value of the first is lower: -5.694% for the first, -5.197% for the second.

Going from `CCc1nccn1C1CCCN(C(=O)Cc2ccc(OC)c(F)c2)C1` (stereo not given) to `COc1cccc(OCC2CCCN(C(C)=O)C2)c1` (stereo not given), the “Percent Effect” value rises from -2.667% to -1.082%.

First: Cc1nc(C)c2c(n1)CCN(C(=O)C1(C#N)CC1)CC2
Second: Cc1cccc(C(=O)N2CCn3cnc(COCC4CC4)c3C2)n1
The “Percent Effect” value of the first is higher: -4.604% for the first, -8.525% for the second.

First: Fc1cccc(-c2nnn3c2COC(CNCc2nccs2)C3)c1.O=C(O)C(F)(F)F (stereo not given)
Second: CCOCc1ncn2c1CN(C(=O)Nc1cccc(F)c1)CC2
The “Percent Effect” value of the first is lower: -16.9% for the first, 101.4% for the second.

Going from `CNC(=O)c1ccnc(N2CCCC(COc3cccc(C)c3)C2)c1` (stereo not given) to `CC(=O)N1CCN(c2ccnc(C)n2)CC(COc2ccccc2)C1` (stereo not given), the “Percent Effect” value rises from -58.5% to 112.4%.

Going from `Cc1nccc(N2CCC(Cc3cccc(C(=O)O)c3)CC2)n1` to `Cc1cccc(C(=O)N2CCn3cnc(COCC4CC4)c3C2)c1`, the “Percent Effect” value falls from 4.494% to -5.443%.

Compared with `CC(=O)N1CCN(CC(N)=O)CC(COc2ccccc2)C1` (stereo not given), `CC(=O)N1CCN(C(C)C)CC(COc2ccccc2)C1` (stereo not given) is higher in “Percent Effect” value: 106.5% for the first, 109.4% for the second.

Compared with `O=C(N1CCN(CCO)CC1)C1(O)Cc2ccccc2C1`, `COc1ccccc1OCc1cc(C(=O)N2CCN(C(C)=O)CC2)n[nH]1` is lower in “Percent Effect” value: -5.424% for the first, -25.23% for the second.

Compared with `CCc1ccc(S(=O)(=O)Nc2cn(C)cc(Br)c2=O)cc1`, `Cc1cc(CS(=O)(=O)N(C)C(C)c2ccc(F)cc2)on1` (stereo not given) is higher in “Percent Effect” value: -15.07% for the first, -9.775% for the second.

First: Cc1ccc(-c2ncc(CN3CCN(S(N)(=O)=O)CC3)s2)o1
Second: CCOCc1ncn2c1CN(S(=O)(=O)c1cccs1)CC2
The “Percent Effect” value of the first is higher: 2.671% for the first, -7.388% for the second.

Going from `CCn1ccnc1CN(C)c1nc(-c2ccc(Cl)cc2)nc2c1CNC2` to `COc1ccc(Cn2c(C3CCNCC3)cc3cccnc32)cc1.Cl`, the “Percent Effect” value rises from -33.82% to 109.4%.

Compared with `O=c1nc(SCc2ccncc2)c2c(n1CCO)CCCC2`, `CN1CCCCC1c1nc(Cc2cccc(F)c2)no1` (stereo not given) is higher in “Percent Effect” value: -12.21% for the first, -5.711% for the second.

Going from `COc1cccc(CN2C[C@H]3CCNCC[C@H]3S2(=O)=O)c1` to `COc1cccc(Cn2c(C3CCNCC3)cc3cccnc32)c1.Cl`, the “Percent Effect” value rises from 18.94% to 140.1%.

First: CC[C@H](C)Cn1nc(C2CCNCC2)n(Cc2ccccc2)c1=O
Second: Cc1ccccc1-c1cccc(CN2C[C@H]3C(=O)NC[C@@]3(C(=O)O)C2)c1
The “Percent Effect” value of the first is lower: -2.943% for the first, 6.685% for the second.

Going from `CN1CCCC1c1cc2cccnc2n1Cc1ccc(F)cc1.Cl` (stereo not given) to `CCC1(CO)CCCN(C(=O)c2cc(COc3cccc(F)c3)[nH]n2)C1` (stereo not given), the “Percent Effect” value falls from 120.9% to 87.47%.

Compared with `CCOC(C)C(=O)Nc1ccc(Sc2nncn2C)c(Cl)c1` (stereo not given), `CCOCc1ncn2c1CN(C(=O)Nc1cccc(C)c1)CC2` is higher in “Percent Effect” value: -6.719% for the first, -4.198% for the second.

Compared with `CN(C)C(=O)NCc1cc2n(n1)CCN(C[C@H]1[C@@H]3CNC[C@@H]31)C2`, `Cc1cccc(NC(=O)N2CCn3cnc(COCC4CC4)c3C2)c1` is higher in “Percent Effect” value: -18.92% for the first, 96.57% for the second.

First: Cc1cnn(CCNCC(O)COc2c(C)ccc(C)c2C)c1 (stereo not given)
Second: COc1ccccc1OCc1cc(C(=O)N2CCC(C(C)O)CC2)n[nH]1 (stereo not given)
The “Percent Effect” value of the first is lower: -3.427% for the first, 7.435% for the second.

Going from `COc1cccc(-c2cccc(-c3ccn(CC4COCCO4)n3)c2)n1` (stereo not given) to `Cc1cccc(-c2cccc(CC3(C(=O)O)CCOCC3)c2)c1`, the “Percent Effect” value rises from -14.19% to 103%.

Compared with `O=C(c1cscn1)N1C[C@H]2CN(Cc3nccs3)C[C@H]2C1`, `Cc1cnc(C(=O)N2C[C@H]3CN(Cc4nccs4)C[C@H]3C2)cn1` is higher in “Percent Effect” value: -12.17% for the first, 103.8% for the second.

Going from `CNC(=O)[C@H]1C[C@@H]2CN(C(=O)c3cnc(C)cn3)C[C@@H]2N1C` to `Cc1cnc(C(=O)N2C[C@H]3CN(Cc4cccs4)C[C@H]3C2)cn1`, the “Percent Effect” value rises from 18.09% to 71.69%.

Going from `O=C(O)C(F)(F)F.O=C1C[C@H]2[C@@H](CCN2C(=O)c2ccccc2)N1CCN1CCOCC1` to `CCOCc1ncn2c1CN(C(=O)Nc1ccccc1)CC2`, the “Percent Effect” value rises from -5.805% to 106.5%.

Going from `COc1ccccc1OC1CCN(c2nc(N)nc3[nH]cnc23)CC1` to `Cc1cccc(OC2CCN(c3nc(N)nc4[nH]cnc34)CC2)c1`, the “Percent Effect” value falls from -23.58% to -26.6%.

First: COc1ccccc1N1CCN(c2nc(N)nc3[nH]cnc23)CC1
Second: COc1ccccc1OCc1cc(C(=O)N2CCN[C@H](C)C2)n[nH]1
The “Percent Effect” value of the first is higher: 106.2% for the first, 8.163% for the second.

Compared with `Cc1ccc2nc(CN3CCN(C4CCCC4)C(=O)C3)cc(O)c2c1`, `Cn1nc(CN2CCCCC2)c2c1CN(C(=O)Nc1cccc(F)c1)C2` is lower in “Percent Effect” value: 1.578% for the first, -11.17% for the second.

Going from `Cc1cc(C)cc(-c2cccc(CC3(C(=O)O)CCOCC3)c2)c1` to `Cc1ccc(-c2cccc(CC3(C(=O)O)CCOCC3)c2)c(C)c1`, the “Percent Effect” value rises from -21.94% to 93.34%.

First: C=C(C)CN(CC)C(=O)Nc1ccccc1CN(C)C(C)=O
Second: CCC1(CO)CCN(C(=O)c2cc(COc3ccccc3F)[nH]n2)CC1
The “Percent Effect” value of the first is lower: 4.408% for the first, 118.9% for the second.

Going from `Cc1nc2ccc(CN3CC4(CCOC4)CCC3=O)cc2[nH]1` (stereo not given) to `O=C(c1cc(COc2ccc3c(c2)OCO3)[nH]n1)N1CCCC1`, the “Percent Effect” value falls from 9.533% to -5.101%.

First: COCc1nc2n(n1)CCCC2Nc1nc(C)ns1 (stereo not given)
Second: CCOCc1ncn2c1CN(C(=O)c1ccoc1)CC2
The “Percent Effect” value of the first is lower: -20.01% for the first, -9.138% for the second.

Going from `COc1cccc(OCc2cc(C(=O)N3CC(O)C3)n[nH]2)c1` to `COc1ccccc1OCc1cc(C(=O)N2CCS(=O)(=O)CC2)n[nH]1`, the “Percent Effect” value falls from -9.479% to -14.83%.
